The text below walks through data of PubChem BioAssay (NCI).

Compounds without any hit were thinned out: in the full panel of roughly 83,000, 20% have a hit.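 Single-concentration screen, 48 h exposure, 96-well plates. Endpoint: percent growth. Below 10 = active.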 A number with no mark means an inactive call. Active and inactive are the calls of the source.

The assay relates to SNB-75 CNS. The assay can be described thus: NCI-60 one-dose screen, 48 h (100 = growth as untreated, 0 = no growth, -100 = all killed). As to conditions: 10 µM unless noted.
For the compound `O=C(Nc1ccc(Oc2ccc(Nc3nc4ccccc4s3)cc2)cc1)Nc1ccc(Cl)c(C(F)(F)F)c1`, the growth was 16.7%. For `C[C@]12CCc3nc(Nc4ccc(O)cc4)sc3C1=CC[C@@H]1[C@@H]2CC[C@]2(C)/C(=N/NC(N)=S)CC[C@@H]12` the value was -2.86% (active); for `Cc1cc(N=Nc2ccc(-c3ccc(N=Nc4ccc(O)c(C(=O)O)c4)cc3)cc2)c(N)c(N=Nc2ccc(C(=O)O)cc2)c1N`, 82.5%; for `c1ccc2c(c1)cnc1ccccc12`, 93.6%.

Regarding `Cc1cc(C)c2c(n1)sc1c(Nc3ccc(OCc4ccccc4)cc3)ncnc12`, the growth was 108%.

`Cc1ccc2oc(=O)cc(-c3nc4ccc([N+](=O)[O-])cc4[nH]3)c2c1`: the growth was 70.1%. For `Cc1nc2ccc(Nc3nc(Cl)nc(N4CCOCC4)n3)cc2n1Cc1ccccc1` the value was 51.2%; for `CC(=O)c1c(O)c(C)c(O)c2c1OC1=CC(=O)/C(=C(/C)N)C(=O)C12C` (stereo not given), 91.5%. For `O=c1[nH]cnc2nc[nH]c12` the value was 90.8%. Consider `CCN(CC)C(Cl)=Nc1ccc(Cl)cc1`, for which the growth was 88.5%. Consider `c1ccc2c(Cc3csc4ccccc34)csc2c1`, for which the growth is 66.9%.

For `COS(=O)(=O)CCN(CCOS(C)(=O)=O)S(C)(=O)=O`, the growth was 90.4%. For `COc1cc(C2CC(c3cccc(Nc4ccnc5cc(Cl)ccc45)c3)=NN2c2ccccc2)cc(OC)c1OC` (stereo not given) the value was 79.2%; for `CSC(=S)N/N=C(\C)c1ccccn1`, 35.5%; for `CCC(C)C1NC(=O)c2nc(oc2-c2ccccc2)-c2csc(n2)-c2csc(n2)-c2nc(oc2C)-c2coc(n2)CNC(=O)C(C(C)CC)NC1=O` (stereo not given), -86.3% (active). In the case of `CCOC(=O)C1=C(C)NC(SCc2nnc(-c3ccc(Cl)cc3)o2)=NC1c1ccc(Br)cc1` (stereo not given), the growth is 67.7%.

In the case of `CC(CN1CCN(C)CC1)CN1c2ccccc2Sc2ccc(C(F)(F)F)cc21` (stereo not given), the growth was 45.5%. Turning to `Cc1[nH]nc2ccc3nc(-c4ccc5[nH]ncc5c4)c4c(c3c12)CCCC4`, the growth was 6.45% (active).

In the case of `CCCOC(=O)C1c2cc3c(cc2CC(C)C1C(=O)OCCC)OCO3` (stereo not given), the growth was 85.6%. In the case of `CC(=O)c1c(C)nc(-c2cc(C)cc(Cl)c2)nc1-c1cccc(Oc2ccccc2)c1`, the growth is 72.4%. Take `[Ag].[Ag].[NH-]S(=O)(=O)c1ccc(N=Nc2cc(N=Nc3ccc(S([NH-])(=O)=O)cc3)c3c(NC(=O)C(Cl)Cl)cccc3c2OC(=O)C(Cl)Cl)cc1.[c-]1nccs1.[c-]1nccs1`: the growth was 51.3%.

Take `Nc1ccc(N(O)/C=C2\C=CC=CC2=O)cc1N`: the growth is 104%. For `CC(C)CC(NC(=O)C(CCCN=C(N)N)NC(=O)OCc1ccccc1)C(=O)NC(CNC(=O)/C=C/c1ccccc1)C(C)C` (stereo not given) the value was 84.5%. In the case of `CCOC(=O)c1ccc(NCCC(=O)O)cc1`, the growth was 96%.

For `Cc1ccc(-c2cnc3sc4ccc(Cl)cc4n23)cc1`, the growth is 93.9%.

Take `COc1cc(C)c2c(=O)c3c(oc2c1)C(=O)c1c(O)c(OC)cc(O)c1C3=O`: the growth was -13.2% (active). For `O=C(OCc1ccc2c(Br)cc(Br)c(O)c2n1)c1cc2ccccc2[nH]1` the value was -46.3% (active); for `CCOC(=O)c1ccccc1SC(C[N+](=O)[O-])c1ccccc1` (stereo not given), 85.1%; for `CC(C)CC(NC(=O)OCC1c2ccccc2-c2ccccc21)C(=O)O` (stereo not given), 90.3%. For `CN1CCN(Cc2ccc(NC(=O)c3cncc(C#Cc4ccc(N)nc4)c3)cc2C(F)(F)F)CC1` the value was 4.55% (active).
